Test [1] in a line: qHTS assay to identify small molecule antagonists of the estrogen related receptor (ERR) signaling pathway from Tox21 library - cell viability counter screen (AID 1224834). Note: nearly all actives have a fitted effect of over 30% in size. Note: potency is the fitted concentration of half-maximal effect. An outline of the steps: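 Cytotoxicity of test substances is gauged in the same ERR cells used for the antagonist screen, after 17.5 h of compound treatment at 37 C, by CellTiter-Fluor fluorescence measured after 30 min.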

Test [2] concerns the target Luciferin 4-monooxygenase (Photinus pyralis) (UniProt P08659). Nature of the test: qHTS assay to identify small molecule inhibitors of firefly luciferase (AID 1224835). Note: nearly all actives have a fitted effect of over 25% in size. Note: potency is the fitted concentration of half-maximal effect. In a few lines:
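Biochemical qHTS: compounds run as interplate titrations against purified firefly enzyme, with D-luciferin and ATP each at its KM concentration. Light output recorded by CCD imaging.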
In general terms: In qHTS, concentration-response curves come from the screen itself.

Test [3] is described as follows: qHTS assay to identify small molecule agonists of the constitutive androstane receptor (CAR) signaling pathway - cell viability counter screen (AID 1224836). Note: nearly all actives have a fitted effect of over 45% in size. Note: potency is the fitted concentration of half-maximal effect. An outline of the steps:
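Fluorescence from CellTiter-Fluor indicates live cells after 23 h exposure. The human hepatoma line expresses hCAR and a CYP2B6-2.2kb reporter. Incubation medium contains 0.75 uM PK11195 (final).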

Test [4] is described as follows: qHTS assay to identify small molecule antagonists of the constitutive androstane receptor (CAR) signaling pathway - cell viability counter screen (AID 1224837). Note: nearly all actives have a fitted effect of over 45% in size. Note: potency is the fitted concentration of half-maximal effect. An outline of the steps: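 Multiplexed cytotoxicity read-out for the CAR antagonist screen: double-stable HepG2-CYP2B6-hCAR cells co-treated with 50 nM CITCO (final) and compound over 15 concentrations, incubated 23 hr, then assessed by CellTiter-Fluor fluorescence.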

Test [5] in a line: qHTS assay to identify small molecule antagonists of the estrogen related receptor signaling pathway with the pleiotropic PPARgamma coactivator (PGC) from Tox21 10K library - cell viability counter screen (AID 1224840; active = well fitted cell-killing curve with a large enough effect in the repeat runs, not every such curve was filed as active; note: nearly all actives have a fitted effect of over 40% in size; note: potency is the fitted concentration of half-maximal effect). An outline of the steps: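 Step one, plate 2,000 PGC/ERR cells per well; step two, incubate 6 h at 37 C/5% CO2; step three, pin-transfer compounds; step four, incubate 17.5 h; step five, add CellTiter-Fluor and read fluorescence after 30 min.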

A short description of test [6]: qHTS assay to identify small molecule agonists of the estrogen related receptor signaling pathway with the pleiotropic PPARgamma coactivator (PGC) from Tox21 10K library (AID 1224842). Note: nearly all actives have a fitted effect of over 15% in size. In a few lines:
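PGC/ERR reporter cell line, 2,000 cells per well, incubated 6 h at 37 C before 23 nL compound in DMSO was added. After 18 h at 37 C, One-Glo luminescence read following 30 min at room temperature.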

Test [7] addresses Thyrotropin receptor (Homo sapiens) (UniProt P16473). Nature of the test: qHTS assay to identify small molecule agonists of the thyroid stimulating hormone receptor (TSHR) signaling pathway (AID 1224843; calls by dose curve; note: nearly all actives have a fitted effect of over 45% in size). In a few lines: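 Steps: seed 800 TSHR-HEK293 cells per well; add test compound and hold 30 min at ambient temperature; dispense cAMP-d2 then anti-cAMP cryptate; incubate 1 h at ambient; measure fluorescence intensity.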

Test [8] can be described thus: qHTS assay to identify small molecule agonists of the hypoxia (HIF-1) signaling pathway - cell viability counter screen (AID 1224844; calls by dose curve; note: nearly all actives have a fitted effect of over 50% in size). An outline of the steps:
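Tox21 10K compounds were added to HRE-bla ME-180 cells (0.5% dialyzed FBS) and incubated 17 hrs at 37C; ATP-based CellTiter-Glo luminescence then reported cell viability in the same wells.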

Test [9] in a line: qHTS assay to identify small molecule agonists of the hypoxia (HIF-1) signaling pathway (AID 1224846; active = well fitted activation curve with a large enough effect in the signal ratio in the repeat runs, not every such curve was filed as active; the % refers to the signal ratio). In a few lines: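 Steps: seed ME-180 HRE-bla cells (2,000/well, 0.5% dialyzed FBS); incubate 5 hrs at 37C; pin-transfer compounds or DMSO; incubate 17 hrs; add LiveBLAzer B/G substrate CCF4-AM; measure reporter activation by FRET.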
Test [10] in a line: qHTS assay to identify small molecule antagonists of the estrogen related receptor (ERR) signaling pathway from Tox21 library (AID 1224848). Note: nearly all actives have a fitted effect of over 50% in size. Note: potency is the fitted concentration of half-maximal effect. An outline of the steps: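 Luminescent reporter read-out (ONE-Glo) from NTP's ERR cell line after 18 h treatment at 37 C with DMSO-dissolved Tox21 compounds; cells pre-plated 6 h beforehand at 2,000 per well.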
A short description of test [11]: qHTS RealTime-Glo MT Cell Viability Assay in HepG2 cells - 24 hour (AID 1224867). Note: nearly all actives have a fitted effect of over 50% in size. In a few lines:
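HepG2 cells were seeded at 600 cells/well together with NanoLuc luciferase and a cell-permeant prosubstrate, preincubated 5 h at 37 C/5% CO2, then pin-dosed with compounds in DMSO. Nonlytic luminescence from viable cells was read at each time point.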

Test [12] can be described thus: qHTS RealTime-Glo MT Cell Viability Assay in HEK293 cells - 32 hour (AID 1224868). Note: top concentration of the series differs between compounds; nearly all actives have a fitted effect of over 50% in size. An outline of the steps: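 HEK293 cells were seeded at 600 cells/well together with NanoLuc luciferase and cell-permeant prosubstrate, preincubated 5 h at 37 C/5% CO2, then given compound in DMSO by pintool. Luminescence from viable-cell prosubstrate reduction was read repeatedly over 40 h.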

The nature of test [13]: A CellTox Green Cytotoxicity Assay to monitor cytotoxicity in HEK293 cells - 0 hour (AID 1224869). Note: nearly all actives have a fitted effect of over 50% in size. In a few lines: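 Cytotoxicity was tracked continuously in HEK293 cells by a DNA-binding dye excluded from viable cells. Compounds were transferred in DMSO 5 h after seeding; fluorescence was recorded at intervals up to 40 h.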
Test [14] deals with Nuclear receptor subfamily 1 group I member 3 (Homo sapiens) (UniProt Q14994). Put plainly: qHTS assay to identify small molecule antagonists of the constitutive androstane receptor (CAR) signaling pathway (AID 1224838). Note: nearly all actives have a fitted effect of over 40% in size. An outline of the steps:
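Compounds were titrated across 15 concentrations onto HepG2 cells double-stably expressing hCAR and a CYP2B6-2.2kb reporter, together with 50 nM CITCO (final). After 24 h at 37 C, luciferase activity was measured by luminescence.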

The nature of test [15]: qHTS assay to identify small molecule agonists of H2AX - cell viability counter screen (AID 1224847; calls by dose curve; note: top concentration of the series differs between compounds; nearly all actives have a fitted effect of over 30% in size). An outline of the steps: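 Viability of CHO-K1 (wild type) cells after 3 hr compound exposure was measured by CellTiter-Glo luminescence.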
Test [16] has as its target Nuclear receptor subfamily 1 group I member 3 (Homo sapiens) (UniProt Q14994). Put plainly: qHTS assay to identify small molecule agonists of the constitutive androstane receptor (CAR) signaling pathway (AID 1224839).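 Note: HepG2 cells stably carrying human CAR and a CYP2B6 luciferase reporter; nearly all actives have a fitted effect of over 15% in size.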 In a few lines:
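Stable hCAR/CYP2B6-2.2kb HepG2 line in DMEM with 10% FBS; compounds (15 concentrations) and 0.75 uM PK11195 final, 24 h at 37 C/5% CO2, then ONE-Glo luminescence after 30 min.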

The nature of test [17]: qHTS assay to identify small molecule agonists of H2AX (AID 1224845; active = well fitted activation curve with a large enough effect in the signal ratio in the repeat runs, not every such curve was filed as active; the % refers to the signal ratio). An outline of the steps:
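Wild-type CHO-K1 cells, plated overnight, exposed 3hr at 37C to 15 concentrations (0.76% DMSO final). Lysed, then HTRF anti-pH2AX (S139) cryptate and anti-H2AX-d2 antibodies, 24 hr room temperature; 665/620 nm emission read.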

Test [18] in a line: qHTS assay to identify small molecule antagonists of the estrogen related receptor signaling pathway with the pleiotropic PPARgamma coactivator (PGC) from Tox21 10K library (AID 1224841; call rule not given here; note: potency is the fitted concentration of half-maximal effect). In a few lines: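 Antagonism in this quantitative HTS is taken from loss of luciferase signal in PGC/ERR cells. Cells (2,000/well) are treated with compounds in DMSO after a 6 h settling period and read by One-Glo luminescence after 18 h.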

Test [19] can be described thus: qHTS assay to identify small molecule agonists of the estrogen related receptor (ERR) signaling pathway from Tox21 library (AID 1224849; calls by dose curve; note: nearly all actives have a fitted effect of over 15% in size). To be noted: ERR reporter cell line, ONE-Glo luciferase, 18 h; at 92.4 µM (top of the series) unless noted. In a few lines:
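Agonist signal is luciferase luminescence from an ERR reporter cell line treated 18 h at 37 C with DMSO-dissolved compounds, read 30 min after ONE-Glo addition at room temperature.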

Unmarked numbers belong to inactive results. Inconclusive results are not listed. Activity calls are given as the source filed them. Unless noted, calls come from the whole dose curve; as a rule, active = well fitted curve in the direction sought with a large enough effect in the repeat runs; inconclusive = weak or mixed curves; inactive = no such curve, though single readings can be large; an effect the other way counts as inactive or inconclusive.
% is set by controls: 0 for no effect and ±100 for the full control effect.

Sequence of Nuclear receptor subfamily 1 group I member 3 (Homo sapiens) (Q14994 whole entry, looked up): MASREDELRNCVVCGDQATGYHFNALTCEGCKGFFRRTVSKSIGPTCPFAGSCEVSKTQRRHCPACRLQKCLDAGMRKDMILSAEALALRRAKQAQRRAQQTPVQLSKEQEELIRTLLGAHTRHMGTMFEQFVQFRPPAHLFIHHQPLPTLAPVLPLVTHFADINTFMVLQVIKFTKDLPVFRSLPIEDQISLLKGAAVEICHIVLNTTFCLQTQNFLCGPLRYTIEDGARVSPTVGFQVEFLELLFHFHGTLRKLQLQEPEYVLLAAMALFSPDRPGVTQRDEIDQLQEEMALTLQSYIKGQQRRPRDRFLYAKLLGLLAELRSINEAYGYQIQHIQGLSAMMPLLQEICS
Sequence of Thyrotropin receptor (Homo sapiens) (P16473 whole entry, looked up): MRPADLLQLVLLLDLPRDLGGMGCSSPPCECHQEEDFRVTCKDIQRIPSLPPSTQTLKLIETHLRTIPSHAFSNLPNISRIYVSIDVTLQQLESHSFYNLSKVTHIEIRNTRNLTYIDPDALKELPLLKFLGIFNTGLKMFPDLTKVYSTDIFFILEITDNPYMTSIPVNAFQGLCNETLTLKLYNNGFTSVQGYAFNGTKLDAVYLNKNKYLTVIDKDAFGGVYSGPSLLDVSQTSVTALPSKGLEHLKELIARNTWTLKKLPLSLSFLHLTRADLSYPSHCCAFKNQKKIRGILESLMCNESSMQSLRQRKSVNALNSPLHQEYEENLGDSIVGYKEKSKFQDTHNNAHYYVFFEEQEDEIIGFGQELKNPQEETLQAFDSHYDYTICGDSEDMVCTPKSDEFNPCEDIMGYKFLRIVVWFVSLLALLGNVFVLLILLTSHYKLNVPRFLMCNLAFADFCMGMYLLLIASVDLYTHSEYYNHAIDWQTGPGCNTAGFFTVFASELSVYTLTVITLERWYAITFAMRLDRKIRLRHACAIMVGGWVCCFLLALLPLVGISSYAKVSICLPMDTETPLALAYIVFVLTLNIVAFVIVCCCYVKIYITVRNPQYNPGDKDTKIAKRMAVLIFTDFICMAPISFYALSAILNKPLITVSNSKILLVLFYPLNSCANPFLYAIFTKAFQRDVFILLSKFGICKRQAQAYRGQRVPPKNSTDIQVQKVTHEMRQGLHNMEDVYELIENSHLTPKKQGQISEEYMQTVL
Sequence of Luciferin 4-monooxygenase (Photinus pyralis) (P08659 whole entry, looked up): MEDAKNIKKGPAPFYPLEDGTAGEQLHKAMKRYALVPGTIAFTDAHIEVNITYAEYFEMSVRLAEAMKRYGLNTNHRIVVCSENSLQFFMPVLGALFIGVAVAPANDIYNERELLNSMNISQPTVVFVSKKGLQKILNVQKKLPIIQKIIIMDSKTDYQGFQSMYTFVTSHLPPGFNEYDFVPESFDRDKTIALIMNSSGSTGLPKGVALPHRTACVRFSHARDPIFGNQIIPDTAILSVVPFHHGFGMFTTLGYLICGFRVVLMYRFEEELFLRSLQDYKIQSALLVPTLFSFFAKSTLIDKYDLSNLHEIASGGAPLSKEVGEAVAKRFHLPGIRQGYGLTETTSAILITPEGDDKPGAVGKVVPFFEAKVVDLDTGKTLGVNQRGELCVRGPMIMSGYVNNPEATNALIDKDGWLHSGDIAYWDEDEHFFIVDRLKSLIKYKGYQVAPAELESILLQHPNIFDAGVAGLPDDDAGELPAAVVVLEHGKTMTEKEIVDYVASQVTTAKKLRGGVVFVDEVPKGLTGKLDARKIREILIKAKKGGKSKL

Turning to `Cc1cc(S(=O)(=O)O)ccc1N=Nc1c(O)ccc2ccccc12`, the Potency in [1] was 30.6 µM (active); in [2], 25.2 µM (active); in [3], 48.6 µM (active); in [4], 34.4 µM (active); in [5], 34.4 µM (active). Besides, the Potency entry in test [6], in test [7], in test [8], in test [10], in test [11] and in test [12] was “inactive” throughout. In addition, the Potency entry in [13] was “inactive”. Also, in [9], the compound was classed as inactive.

Regarding `CC1=NN(c2ccc(C(=O)O)cc2)C(=O)C1`, the Potency result in [2], in test [3], in [4], in test [14], in test [5] and in test [8] was “inactive” in each case. For the same compound, the Potency result in [15], in [11], in test [12] and in test [13] was “inactive” each time. Also, the result in test [9] was inactive.

Regarding `CCC(=O)OC/C=C/c1ccccc1`, the Potency entry in [1], in test [3], in test [4], in test [16], in test [5] and in test [8] was “inactive” throughout. Moreover, the Potency result in test [17], in test [11], in test [12] and in [13] was “inactive” throughout. In addition, in test [9], the compound was classed as inactive.

With `N#C/C(=C1/SC[C@@H](c2ccc(Cl)cc2Cl)S1)n1ccnc1`, the Potency entry in test [2], in test [3], in test [4], in [14], in [5] and in test [6] was “inactive” each time. The Potency result in [7], in [8], in [17], in test [15], in test [11] and in [12] was “inactive” each time. Further, the Potency result in [13] is “inactive”. In addition, the Potency in test [18] and in test [10] was 23.7 µM (active) each time. Moreover, the outcome in test [9] was inactive.

In the case of `COC(=O)c1cc(Cl)ccc1NS(=O)(=O)C(F)(F)F`, the Potency entry in [2], in test [3], in test [4], in test [14], in test [16] and in [5] was “inactive” each time. Moreover, the Potency entry in test [18], in test [7], in test [8], in test [17], in test [15] and in test [10] was “inactive” throughout. Besides, the Potency result in test [11], in [12] and in test [13] was “inactive” throughout. The compound was called inactive in test [9]. Besides, the activity change, positive = activation in [19] is 6.47% [at 42.5 µM].

With `COc1ccc(C(=O)c2cccc(O)c2)c(OC)c1`, the Potency result in [2], in test [3], in test [4], in test [14], in [16] and in [5] was “inactive” throughout. Also, the Potency entry in [8], in test [17], in test [15], in test [11], in [12] and in [13] was “inactive” in each case.

Consider `CC(C)CCCCCOC(=O)CCCCC(=O)OCCCCCC(C)C`, for which the Potency result in test [2], in test [3], in test [4], in [14], in [16] and in test [5] was “inactive” throughout. Moreover, the Potency entry in [18], in [6], in test [8], in test [17], in test [15] and in test [10] was “inactive” in each case. The Potency entry in test [11], in test [12] and in test [13] was “inactive” throughout. In addition, in test [19], the activity change, positive = activation was -6.86%.

Turning to `OCC1CC=CCC1` (centres undefined), the Potency entry in test [1], in [3], in test [4], in test [14], in [16] and in test [5] was “inactive” in each case. Further, the Potency result in test [7], in [8], in test [15], in test [11], in [12] and in test [13] was “inactive” throughout. The result in test [9] was inactive.

For the origin of these results see PubChem BioAssay (Tox21).
